From PubChem
Hits are enriched below; roughly 10% of the tested compounds scored in any of these assays.
Pf growth 96h: P. falciparum growth inhibition at 96 hours; P. falciparum luciferase reporter growth, 96 h; Potency, µM (doses to about 28.7 µM), actives largely listed as inhibitors; hit rate 6.9% among 320,000; AID 504834; active means well fitted inhibition curve with a large enough effect; inconclusive means small, poorly fitted or top-dose-only effect, or another doubt; inactive means no such curve, though single readings can be large or run the other way
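Erythrocytes infected with luciferase-expressing P. falciparum were dispensed at 2% hematocrit and 0.05% parasitemia (final), then incubated with compounds 96 hours at 37 C in 5% CO2. Luminescence after detection reagent addition reported growth.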
SARS PLP yeast: blocks SARS-CoV papain-like protease in a yeast assay; hit rate 0.19% among 330,000; Potency, µM (top dose mostly 32.9 µM), actives largely listed as activators; S. cerevisiae expressing SARS-CoV PLpro, growth rescue; further: nearly all actives have a fitted effect of over 55% in size
NS1 function inh: inhibitors of influenza NS1 protein function. Potency, µM (top dose mostly 46.1 µM). hit rate 0.4% among 270,000; further: actives are rising curves; nearly all actives have a fitted effect of over 50% in size
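Growth recovery, yeast-based: influenza A NS1 expressed in S. cerevisiae causes slow growth, and suppressors are detected by OD600. The parent strain without NS1 is used as positive control.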
Pf growth 48h: inhibits P. falciparum growth in the first generation, 48 h | P. falciparum luciferase growth in erythrocytes, 48 h | Potency, µM (titrated, usually from 28.7 µM), actives largely listed as inhibitors | hit rate 5.9% among 310,000 | AID 504832; active means well fitted inhibition curve with a large enough effect; inconclusive means small, poorly fitted or top-dose-only effect, or another doubt; inactive means no such curve, though single readings can be large or run the other way
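Read-out is firefly luciferase luminescence from an integrated reporter in P. falciparum, so falling signal marks reduced parasite growth. Infected erythrocytes were at 2% hematocrit and 0.1% parasitemia (final) in Albumax-supplemented RPMI 1640.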
Hits are given with their value; . = inactive; ? = inconclusive; / = no result shown; [ ] = remark or other dose. Unless noted, the call rests on the fitted dose curve.

SMILES	Pf growth 96h	SARS PLP yeast	NS1 function inh	Pf growth 48h
Cc1ccc(NC(=O)CS(=O)CC(=O)N(c2ccc(C)cc2)C(C)C(=O)NC2CCCCC2)cc1 (stereo not drawn)	?	.	.	13µM
COc1ccc(S(=O)(=O)N2CCCCC2)cc1NC(=O)c1ccco1	?	.	.	.
Cc1ccc2cc(CN(Cc3ccco3)C(=S)NCC3CCCO3)c(=O)[nH]c2c1 (stereo not drawn)	3.7µM	.	.	.
CCN(C(=O)CN1C(=O)S/C(=C\c2cccc(Cl)c2)C1=O)C1CCS(=O)(=O)C1 (stereo not drawn)	12µM	.	.	?
Cc1c(C)c2c(OCC(=O)NCC(C)C)cc3c(c2oc1=O)CCC(C)(C)O3	?	.	.	8.3µM
COc1ccc(CNC(=O)COc2cc3c(c4oc(=O)cc(C)c24)CCC(C)(C)O3)cc1OC	7.4µM	?	.	10µM
COc1cccc(C(=O)COC(=O)CCCC(=O)NC2CCCCC2)c1	.	.	.	.
N/C(=N\OC(=O)c1ccc(=O)n(Cc2ccccc2)c1)c1ccccn1	?	.	.	13.1µM
Cc1cccc(C)c1Nc1ncnc2ccccc12	.	.	.	.
Cc1ccccc1-n1c(SCC(=O)O)nc2sc3c(c2c1=O)CCCC3	?	.	.	.
c1ccc(Cn2nnc3ccccc32)cc1	?	.	.	.
O=C(NC1CC2CCC(C1)N2Cc1ccccc1)c1ccccc1Cl (stereo not drawn)	13.1µM	.	.	.
O=C(CN1CCN(CC(=O)Nc2ccccc2Cc2ccccc2)CC1)Nc1ccccc1Cl	13.1µM	.	.	?
C#CCOCCOCCOCCNc1nc(N2CCN(C(=O)CCCCCCCCCCNC(=O)[C@H](CO)n3cc(CCCSC)nn3)CC2)nc(N2CCN(C(=O)CCCCCCCCCCNC(=O)[C@H](CCCN=C(N)N)n3cc(C[C@@H](C)CC)nn3)CC2)n1	5.2µM	.	/	1.5µM
Cc1ccc(C)n1-c1ccc(N2CCOCC2)c(Br)c1	15µM	?	.	/
Cc1sc2ncnc(N/N=C/c3cccc(O)c3)c2c1C	.	.	.	.
Cc1ccc2cc(C(c3nnnn3C(C)(C)C)N3CCCC3)c(=O)[nH]c2c1C (stereo not drawn)	/	.	.	3.3µM
Cc1ccc(S(=O)(=O)N2CCN(C(=O)c3ccco3)CC2)cc1	.	.	.	.
CCCn1c(=N)c(C(=O)NCc2ccc3c(c2)OCO3)cc2c(=O)n3cccc(C)c3nc21	.	.	.	1µM
O=C(CCN1C(=O)S/C(=C\c2ccccc2)C1=O)NCCCn1ccnc1	.	.	.	.
CC(C(=O)O)N1C(=O)C2C3c4ccccc4C(c4ccccc43)[C@@H]2C1=O (stereo partly drawn)	.	.	.	.[0.00184 µM]
CCC1(c2ccc(F)cc2)NC(=O)N(CC(=O)N2CCN(C(=O)c3ccco3)CC2)C1=O (stereo not drawn)	/	.	/	/
COc1ccc(-c2csc(/C(C#N)=C\c3ccc(OC)c([N+](=O)[O-])c3)n2)cc1	.	.	.	.
CCC1CCCCN1C(=O)Cn1c(=O)n(CCC(=O)NCc2ccco2)c(=O)c2sccc21 (stereo not drawn)	5.2µM	.	.	.
CCOC(=O)c1c(NC(=O)C(Sc2ccccc2)c2ccccc2)sc(C(=O)N(C)C)c1C (stereo not drawn)	?	?	?	3.29µM
SMILES	Pf growth 96h	SARS PLP yeast	NS1 function inh	Pf growth 48h
CCOC(=O)CN1C(=O)/C(=C/c2cccc(Br)c2)Oc2ccccc21	.	.	.	?
O=S(=O)(Nc1ccc(N2CCOCC2)cc1)c1ccccc1	.	.	.	.
COc1cc(NC(=O)c2ccc(C)cc2)c(OC)cc1NC(=O)CN1CCCCC1	?	.	.	?
Cc1ccc2cc3cc(C(=O)NCCC(C)C)oc3nc2c1	?	.	?	10µM
CC1=C(C(=O)OC(C)C)C(c2ccccc2)NC(=O)N1C (stereo not drawn)	9.28µM	.	.	.
CCOC(=O)c1c(C)n(C)c2ccc(OCC(O)CNCCc3ccccc3)cc12 (stereo not drawn)	4.7µM	.	.	?
COc1ccccc1NC(=O)CSc1ccc(-c2ccc(-n3ccnc3)cc2)nn1	?	/	/	12µM
COc1ccc(S[C@@H](CCN2CC[C@H](C)CCC2=O)c2ccccc2)cc1	?	.	/	8.28µM
COc1ccc(S(=O)(=O)N2CCN(C(=O)c3c(C)nn(-c4ccccc4)c3C)CC2)cc1	8.3µM	.	/	10µM
COc1ccc(-c2c[n+]3c4n2CCCCC4=C(c2ccc(Br)cc2)C3)cc1	2.08µM	.	.	3.7µM
COC(=O)c1ccc(N2CCOCC2)c(NC(=O)c2cccnc2)c1	.	.	.	.
C=C(C)CSc1nc2nc(C)cc(C)n2n1	.	.	.	.
COc1ccccc1C1CC(c2ccc(Br)cc2)=NN1C(=O)c1cccnc1 (stereo not drawn)	1.9µM	.	.	4.1µM
O=[N+]([O-])c1ccc(/C=N/n2cnc3ccccc32)s1	?	.	.	5.9µM
COc1cccc(Nc2nc(N)nc(CCl)n2)c1	?	.	.	?
